# RXFP1 antag: RXFP1 (human) relaxin receptor antagonism; Q9HBX9; HEK293-RXFP1, relaxin-stimulated cAMP HTRF, 30 min; active compounds read low; activity change, negative = inhibition, % at 57.5 µM; 350,000 tested, 0.59% active; AID 1259400;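 active = activity change of -60% or lower, but not beyond a set lower limit; inconclusive = change between -60% and -40%, or beyond the set limit; inactive = change above -40%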
# gsp antagonist: gsp mutant antagonism. gsp-mutant cells, cAMP HTRF, 30 min. Potency, µM (series often up to 76.9 µM), most hits filed as inhibitors. 340,000 tested, 0.4% active. AID 624288; calls by dose curve; cell line not stated here;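 also: intracellular cAMP measured with PDE inhibitor Ro 20-1724 present during compound exposure; nearly all actives have a fitted effect of over 65% in size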
#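 Cells, 2000/well, grown 16–24 h in DMEM 10% FBS with 0.5 mg/ml G418, then compounds plus […] (300 uM addition stock), 30 min at 37C. cAMP read by HTRF (cAMP-d2 and anti-cAMP antibody-K in lysis buffer) after 30 min RT.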
# gsp ag: gsp mutant agonism; Potency, µM (highest dose often 76.9 µM), usual class: activators; gsp mutant cells, cAMP HTRF, 30 min; 340,000 tested, 0.13% active; AID 624287; active = well fitted activation curve with a large enough effect; inconclusive = small, poorly fitted or top-dose-only effect, or another doubt; inactive = no such curve, though single readings can be large or run the other way; cell line not stated here;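 also: phosphodiesterase inhibitor Ro 20-1724 added with compounds to block cAMP breakdown; nearly all actives have a fitted effect of over 60% in size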
#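 Cells stably selected in G418 were plated at 2000/well, grown 16-24 hr, then given compounds in DMSO with the PDE inhibitor […] (300 uM solution added) for 30 min at 37C; cAMP was read by HTRF.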
# RXFP1 ag: RXFP1 (human) receptor agonism; HEK293T-RXFP1 cAMP TR-FRET, 30 min; response scale: percent of porcine relaxin response, buffer zero; Q9HBX9; AID 2676; Potency, µM (doses to about 57.5 µM), usual class: activators; 370,000 tested, 0.3% active; active = well fitted activation curve with a large enough effect; inconclusive = small, poorly fitted or top-dose-only effect; also: nearly all actives have a fitted effect of over 60% in size
#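 HEK293 cells stably expressing RXFP1, treated 30 min at 37C with compounds plus PDE4 inhibitor Ro 20174; cAMP measured by HTRF TR-FRET. Normalized to buffer and 29 nM porcine relaxin; EC50 by Hill fit.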
# ClpP mod: qHTS Assay for Activators of ClpP; AID 651965, 2013; Potency, µM (titrated, usually from 57.5 µM); 340,000 tested, 1.9% active; purified B. subtilis ClpP, FRET peptide cleavage, 20 min; active = well fitted falling curve with a large enough effect; inconclusive = small, poorly fitted or top-dose-only effect; inactive = no such curve, though single readings can be large or run the other way; also: the source files actives as falling curves though it sought activators and does not explain the sign; nearly all actives have a fitted effect of over 65% in size
#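 Buffer: 100 mM Tris/HCl pH8, 100 mM KCl, 0.05% low protease BSA, 2.5% glycerol, 0.01% Tween-20. ClpP 10 microg/mL final; 20 min RT; delta FRET normalized to ADEP and DMSO controls.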
# pAkt inh: blocks phosphorylation of Akt; Neuro2A IGF-stimulated pAkt S473 HTRF, 20 min; active compounds read low; activity change, % for hits at 50 µM; 360,000 tested, 0.32% active; in the data active = activity change below about -80%; inconclusive = mostly about -51% to -80%
#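 Single-point screen (50 µM final compound) in Neuro2A cells stimulated 20 min with 6 nM IGF at 37 deg C. After lysis, Ser473-phosphorylated Akt read by HTRF (ex 330 nm, em 615/665 nm) as the 665/615 ratio.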
# Hits are given with their value; . = inactive; ? = inconclusive; / = no result given; [ ] = dose if it differs, or a comment. Hits are enriched below; roughly 2.7% of the tested compounds scored in any of these assays.
SMILES,RXFP1 antag,gsp antagonist,gsp ag,RXFP1 ag,ClpP mod,pAkt inh
N#Cc1cn(-c2ccccc2)nc1-c1cc2ccccc2oc1=O,.,.,.,.,31.6µM,.
O=C1CN(C(=O)COC(=O)c2ccccc2NCc2ccco2)c2ccccc2N1,.,.,.,.,25µM,.
Cc1nc(SCC(=O)N2CCOCC2)c2c(C)c(C)sc2n1,.,.,.,.,/,.
CCCCOC(=O)c1cccc(NC(=O)CC)c1,.,.,.,.,.,-112%
Cn1cc(S(=O)(=O)c2ccc(Cl)cc2)c(=O)c2cc(F)c(N3CCCCCC3)cc21,.,/,/,.,.,/
Cc1ccc(S(=O)(=O)NC2(C(=O)O)CCCC2)cc1,.,.,.,/,35.5µM,.
Cc1cc(C)cc(NC(=O)CN(C)S(=O)(=O)c2ccc3c(c2)CCC(=O)N3)c1,.,/,/,.,.,/
O=C1CC(=Nc2ccccc2)NN1c1ccccc1,.,50µM,.,.,.,.
CCOc1ccc2[nH]c(=O)c(CN(CCOC)C(=O)N3CCOCC3)cc2c1,.,.,?,.,28.2µM,.
COc1ccc2ccccc2c1/C=N/n1cnnc1,.,.,.,.,.,.
O=C(O)C1CC=CCC1C(=O)NCc1ccc(Cl)c(Cl)c1 (stereo not given),.,.,.[15.4 µM],/,/,.
[O-][n+]1cccc(/C(Cl)=N/OC[C@@H](O)CN2CCCCC2)c1,.,/,/,/,/,/
O=C(COc1cccnc1[N+](=O)[O-])N1CCN(S(=O)(=O)c2ccccc2)CC1,.,50µM,.,.,.,.
CCOC(=O)N1CCN(C(=O)c2ccc(N(C)S(=O)(=O)c3ccc(C)cc3)cc2)CC1,.,.,.,.,.,.
O=C(OCC#CCSc1nnc(-c2cccc3ccccc23)s1)c1cccs1,/,/,/,.,/,/
O=C(O)CCS(=O)(=O)c1nc(-c2cccs2)cc(C(F)(F)F)n1,.,.,.,.,14µM,.
CCn1c2ccccc2c2cc(/C=N/n3c(-c4cc(C)[nH]n4)n[nH]c3=S)ccc21,.,35.5µM,.[15.4 µM],.,/,.
Cc1ccccc1OCC(=O)NNC(=O)C1CCN(c2ncnc3sc(C)c(C)c23)CC1,-67.8,35.5µM,.,.,.,.
CC(C)c1nc2scc(-c3ccc(Cl)cc3)c2c(=O)n1N,.,.,.,.,.,.
C[C@@H]1CCC2[C@](C)(CO)[C@@H](O)CC[C@]2(C)[C@@]12CC[C@@](CO)(CC(=O)O)O2 (stereo not given in full),.,.,.,.,.,.
O=C(Nc1ccc(N2CCCCC2)cc1)c1ccc(F)cc1F,.,.,.[15.4 µM],.,.,.
CCOC(=O)C1=C(C)NC2=C(C(=O)CCC2)C1c1cn(Cc2ccc(Cl)cc2Cl)nc1-c1ccccc1 (stereo not given),.,.,.,.,28.2µM,.
CCc1cc(C(=O)N2CCN(C(=O)c3ccco3)CC2)sc1C,.,.,.,.,28.2µM,.
CN(C)S(=O)(=O)Oc1cccc(C(=O)Nc2cccc(Cl)c2)c1,.,28µM,.,.,.,.
CN(C)c1ccc(-c2noc(C3CCN(S(=O)(=O)c4cccc(Cl)c4)CC3)n2)cc1,.,.,.,.,20µM,/
SMILES,RXFP1 antag,gsp antagonist,gsp ag,RXFP1 ag,ClpP mod,pAkt inh
CCOC(=O)c1cnc(SC)nc1Sc1ccccc1Cl,.,.,.,.,.,.
CC(C)(C)c1cccc(S(=O)(=O)N2CCN(c3nc(-c4cccs4)nc4ccccc34)CC2)c1,/,/,/,/,.,/
O=C(C1CC1)N1CCc2cc(Br)cc(S(=O)(=O)NC3CCCCC3)c21,.,.,.,.,.,-119%
Cc1cccc(C2NC(=O)c3ccccc3N2)c1 (stereo not given),.,.,.,/,28µM,.
CCOc1ccc(OCCC(=O)OCC(=O)N2CCN(S(=O)(=O)c3ccc(C)cc3C)CC2)cc1,.,.,.,/,.,.
Cc1c(NC(=O)c2ccc(Cl)cc2)cc(C(C)C)c(O)c1S(=O)(=O)c1ccccc1,/,/,/,.,.,/
CC(=O)c1ccc(NC(=O)C2CCN(S(=O)(=O)c3ccc4[nH]c5c(c4c3)CCCCC5)CC2)cc1,.,/,/,.,.,/

# Compound activity as filed in PubChem BioAssay.
